The source of these data is PubChem BioAssay.

Test [1] deals with Wnt5a (protein binding on small-molecule microarray). In words: Wnt5a binders on small-molecule microarray, primary screen, biophysical, 635/667 nm fluorescence (AID 1142).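 Further: fluorescence read at 667 nm with signal to noise per printed feature.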 The settings on record: 635 nm fluorescence, higher = more signal.
A short description of test [2]: cell viability in Huh7 cells, primary screen, cytotoxicity control for HCV replication inhibitor project, CellTiter-Glo luminescence, basal, 48 h (AID 1143).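 Further: Huh7 hepatoma cells carrying a hepatitis C replication reporter with no stimulus; test concentration not given here.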 The following applies: Huh7 HCV replicon, higher = more signal, called active from +8 up or from −8 down. (In general: Cellular ATP, detected with luciferase, serves as a proxy for viable cell number.)
Test [3] can be described thus: P. aeruginosa biofilm formation inhibitors, primary screen, PAO1 strain, BacTiter-Glo luminescence, LB-PBS (AID 1144). The settings on record: 12 h, higher = more signal.
Test [4] in a line: CREB reporter modulators without forskolin, primary screen, cell-based, PC12, CRE-LacZ reporter, unstimulated (AID 1145). The following applies: no forskolin, luminescence, 4.5 h, higher = more signal, called active from +8 up or from −8 down.
Test [5] can be described thus: CREB reporter modulators under forskolin, primary screen, cell-based, PC12, CRE-LacZ reporter, forskolin-stimulated (AID 1146).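 Further: PC12 cells with 6xCRE LacZ reporter stimulated by forskolin 10 µM; beta-galactosidase reporter signal reflecting CREB driven transcription.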 The settings on record: luminescence, 4.5 h, higher = more signal, called active from +8 up or from −8 down.
Test [6] deals with Streptavidin (Streptomyces avidinii) (UniProt P22629). Put plainly: streptavidin binders on small-molecule microarray, primary screen, artefact control for SMM compound annotation, biophysical, 635/667 nm fluorescence (AID 1147).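 Further: signal reflects streptavidin binding to arrayed compounds as a control protein.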 The following applies: streptavidin binding, higher = more signal.
Streptavidin (Streptomyces avidinii), sequence (P22629 whole entry, looked up): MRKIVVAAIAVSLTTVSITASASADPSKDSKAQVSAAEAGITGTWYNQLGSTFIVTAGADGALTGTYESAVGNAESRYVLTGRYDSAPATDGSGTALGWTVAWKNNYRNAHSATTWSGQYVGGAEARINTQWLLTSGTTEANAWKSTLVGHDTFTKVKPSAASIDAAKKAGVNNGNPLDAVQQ
The nature of test [7]: small-molecule binders of probe aInhba, primary screen, biochemical, small-molecule microarray, 635/667 nm fluorescence (AID 1148).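 Further: score merges 667nm spot fluorescence with signal-to-noise for antibody binding to printed compounds.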 The following applies: higher = more signal.
The target in test [8] is Torsin-1A (Homo sapiens) (UniProt O14656). In words: torsin A binders from cell lysate, primary screen, small-molecule microarray, wild-type, 635/667 nm (AID 1149). The following applies: COS7 hTOR1A-WT lysate, 635 nm fluorescence, higher = more signal.
Torsin-1A (Homo sapiens), sequence (O14656 whole entry, looked up): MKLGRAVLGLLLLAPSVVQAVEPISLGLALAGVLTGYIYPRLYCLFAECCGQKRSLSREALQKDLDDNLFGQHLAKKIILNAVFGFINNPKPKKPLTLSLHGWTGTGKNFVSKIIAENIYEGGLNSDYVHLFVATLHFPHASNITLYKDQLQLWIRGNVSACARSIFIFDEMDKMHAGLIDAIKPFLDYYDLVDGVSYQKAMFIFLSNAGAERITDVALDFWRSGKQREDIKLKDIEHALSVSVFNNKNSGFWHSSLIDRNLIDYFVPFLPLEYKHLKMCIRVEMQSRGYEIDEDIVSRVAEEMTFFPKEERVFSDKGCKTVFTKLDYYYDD
Test [9] shares this target. Put plainly: small-molecule binders of mutant TOR1A in lysate, primary screen, cell lysate, small-molecule microarray, COS7 lysate, 635/667 nm fluorescence (AID 1150).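 Further: score pools 667 nm emission and signal to noise measuring lysate protein binding.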 The following applies: COS7 hTOR1A mutant lysate, 635 nm fluorescence, higher = more signal.
Test [10] deals with Sonic hedgehog protein (Shh). In words: small-molecule binders of Shh protein, primary screen, biochemical, small-molecule microarray, 635/667 nm fluorescence (AID 1151).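 Further: Shh protein binding to compounds spotted on small-molecule microarray slides; score combines spot fluorescence intensity with signal-to-noise across triplicate slides.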 The settings on record: small-molecule microarray binding, 635 nm fluorescence; higher = more signal.
The nature of test [11]: E. coli DRC41 culture turbidity changes, primary screen, E. coli filamentation inducer project, strain DRC41, OD650, 48 h (AID 1152).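 Further: E. coli MC1000 strain DRC41 lacking acrAB efflux pump and sulA.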 The settings on record: E. coli DRC41 (acrAB sulA), higher = more signal, called active from +8 up or from −8 down.
Test [12] is described as follows: small-molecule binders of probe aLefty1, primary screen, biochemical, small-molecule microarray, 635/667 nm fluorescence (AID 1153).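 Further: score merges spot fluorescence with signal-to-noise ratio from the scanned slide images.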 The settings on record: higher = more signal.
A short description of test [13]: PSAC antagonists in infected red cells, primary screen, cell-based, P. falciparum Indochina, OD700, 1 h (AID 1154). The following applies: P. falciparum Indochina infected RBC osmotic lysis, higher = more signal, called active from +8 up or from −8 down.
Test [14] can be described thus: PSAC antagonists in infected red cells, primary screen, cell-based, P. falciparum Indochina, OD700, 2 h (AID 1155).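 Further: lysis reports solute entry through the parasite surface anion channel PSAC; channel blockers reduce lysis of infected cells.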 The settings on record: P. falciparum Indochina infected erythrocytes, osmotic lysis OD700; higher = more signal, called active from +8 up or from −8 down.
Test [15] can be described thus: osmotic lysis modulators in infected erythrocytes, primary screen, PSAC antagonist project, cell-based, P. falciparum Indochina, OD700, 3 h (AID 1156). The following applies: higher = more signal, called active from +8 up or from −8 down.
Test [16] in a line: PSAC antagonists in infected red cells, primary screen, cell-based, P. falciparum Indochina, OD700, 18 h (AID 1157). The following applies: P. falciparum Indochina infected erythrocytes, osmotic lysis OD700, 18 h; higher = more signal, called active from +8 up or from −8 down.
Test [17] in a line: modulators of S6 phosphorylation in cells, primary screen, cell-based, A549, cytoblot, luminescence, serum-stimulated (AID 1158).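 Further: serum-stimulated A549 lung adenocarcinoma cells; signal is phosphorylated S6 detected by cytoblot immunostaining with HRP secondary.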 The following applies: A549 phospho-S6 cytoblot, 5 h, higher = more signal.
For test [18], the target named is NADPH oxidase 2 (Homo sapiens) (UniProt P04839). Put plainly: NOX2-dependent H2O2 signal modulators, primary screen, NOX inhibitor project, cell-based, HEK293-NOX2, PMA-stimulated, Amplex Red fluorescence (AID 1159). Further: test concentration not given here. The settings on record: 45 min, higher = more signal, called active from +8 up or from −8 down.
NADPH oxidase 2 (Homo sapiens), sequence (P04839 whole entry, looked up): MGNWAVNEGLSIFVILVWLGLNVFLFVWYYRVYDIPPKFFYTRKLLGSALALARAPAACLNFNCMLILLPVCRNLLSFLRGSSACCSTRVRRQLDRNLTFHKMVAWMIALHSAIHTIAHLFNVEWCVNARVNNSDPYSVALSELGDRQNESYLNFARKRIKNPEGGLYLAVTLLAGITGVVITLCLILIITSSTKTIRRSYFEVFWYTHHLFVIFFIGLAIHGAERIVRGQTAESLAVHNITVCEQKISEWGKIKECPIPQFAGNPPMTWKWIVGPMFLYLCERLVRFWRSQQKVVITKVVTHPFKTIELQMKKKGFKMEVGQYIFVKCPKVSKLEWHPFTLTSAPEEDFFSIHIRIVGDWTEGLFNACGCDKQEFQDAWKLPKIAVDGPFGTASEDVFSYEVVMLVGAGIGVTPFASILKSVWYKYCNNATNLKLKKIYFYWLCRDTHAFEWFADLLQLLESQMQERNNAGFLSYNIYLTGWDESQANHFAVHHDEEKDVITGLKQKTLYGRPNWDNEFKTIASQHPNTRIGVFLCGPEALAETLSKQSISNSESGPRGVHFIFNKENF
Test [19] has as its target NADPH oxidase 4 (Homo sapiens) (UniProt Q9NPH5). Put plainly: NOX4-dependent H2O2 signal modulators, primary screen, NOX inhibitor project, cell-based, HEK293-NOX4, tetracycline-induced, Amplex Red fluorescence (AID 1160). The settings on record: 45 min, higher = more signal, called active from +8 up or from −8 down.
Test [20] has as its target NADPH oxidase 5 (Homo sapiens) (UniProt Q96PH1). Put plainly: NOX5-dependent H2O2 signal modulators, primary screen, NOX inhibitor project, cell-based, HEK293-NOX5, Amplex Red fluorescence (AID 1161). The following applies: HEK293-NOX5, ionomycin, 45 min, higher = more signal.

The source made the active and inactive calls. Unless noted, how the calls were made is not given here.

NADPH oxidase 5 (Homo sapiens), sequence (Q96PH1 whole entry, looked up): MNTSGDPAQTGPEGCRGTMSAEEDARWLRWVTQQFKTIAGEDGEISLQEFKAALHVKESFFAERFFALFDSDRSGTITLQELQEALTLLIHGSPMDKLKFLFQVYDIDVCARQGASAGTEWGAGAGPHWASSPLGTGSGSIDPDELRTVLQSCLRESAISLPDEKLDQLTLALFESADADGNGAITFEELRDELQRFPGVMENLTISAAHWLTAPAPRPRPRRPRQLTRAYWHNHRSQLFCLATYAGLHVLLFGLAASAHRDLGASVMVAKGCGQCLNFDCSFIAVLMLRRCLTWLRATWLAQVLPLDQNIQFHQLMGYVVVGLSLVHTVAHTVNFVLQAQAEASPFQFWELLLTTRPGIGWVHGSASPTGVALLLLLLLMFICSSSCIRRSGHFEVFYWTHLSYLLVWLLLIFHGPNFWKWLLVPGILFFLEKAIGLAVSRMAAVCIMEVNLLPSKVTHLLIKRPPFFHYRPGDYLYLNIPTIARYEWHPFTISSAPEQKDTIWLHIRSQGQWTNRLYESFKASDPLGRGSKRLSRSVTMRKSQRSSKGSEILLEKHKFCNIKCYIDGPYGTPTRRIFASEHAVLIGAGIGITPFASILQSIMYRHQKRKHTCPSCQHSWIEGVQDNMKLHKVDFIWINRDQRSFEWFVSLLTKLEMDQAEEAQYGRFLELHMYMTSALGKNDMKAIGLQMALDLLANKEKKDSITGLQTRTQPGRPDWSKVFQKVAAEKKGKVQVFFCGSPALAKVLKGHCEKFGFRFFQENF
NADPH oxidase 4 (Homo sapiens), sequence (Q9NPH5 whole entry, looked up): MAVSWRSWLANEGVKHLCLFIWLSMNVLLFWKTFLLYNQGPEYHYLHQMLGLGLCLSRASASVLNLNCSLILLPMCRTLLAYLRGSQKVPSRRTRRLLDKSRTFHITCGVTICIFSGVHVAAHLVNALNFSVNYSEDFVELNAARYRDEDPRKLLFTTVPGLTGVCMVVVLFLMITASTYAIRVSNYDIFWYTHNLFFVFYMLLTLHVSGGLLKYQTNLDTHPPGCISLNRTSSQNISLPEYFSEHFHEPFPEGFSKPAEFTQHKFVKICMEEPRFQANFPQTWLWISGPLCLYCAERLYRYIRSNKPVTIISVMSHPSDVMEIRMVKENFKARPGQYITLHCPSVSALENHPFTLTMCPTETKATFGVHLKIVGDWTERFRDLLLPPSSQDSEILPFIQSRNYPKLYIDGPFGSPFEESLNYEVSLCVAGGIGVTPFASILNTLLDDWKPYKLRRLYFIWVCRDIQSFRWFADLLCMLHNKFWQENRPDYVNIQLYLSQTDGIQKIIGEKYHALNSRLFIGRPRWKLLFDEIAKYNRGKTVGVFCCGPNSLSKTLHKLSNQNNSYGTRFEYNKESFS

On to `CC[C@@H](O[Si](C#C[Si](C(C)C)(C(C)C)C(C)C)(C(C)C)C(C)C)c1cn(Cc2cccc(Cl)c2)nn1`, for which the composite z-score in test [1] was 0.159; in [6], 0.424; in test [7], -0.124; in the test with Torsin-1A (Homo sapiens) [8], 0.188; in the test with Torsin-1A (Homo sapiens) [9], 0.227; in test [10], 0.546. This compound registered a composite z-score in test [12] of 0.106. Besides, the z-score was 0.139 (inactive) in test [2]; -0.14 (inactive) in [3]; -0.272 (inactive) in test [4]; -0.168 (inactive) in [5]; 1.2 (inactive) in test [11]; -0.0842 (inactive) in test [13]. The z-score in [14] was 0.523 (inactive); in test [15], -0.559 (inactive); in [16] it was 0.0622 (inactive); in test [17] it was -0.559; in test [18], -0.16 (inactive); in test [19] it was -0.839 (inactive). For the same compound, in test [20], the z-score was -1.62.

In the case of `COC(=O)[C@@]1(Cc2ccc(F)cc2)[C@H]2c3cc(C(=O)N4CCCC4)n(Cc4ccc(OC(F)(F)F)cc4)c3C[C@H]2CN1C(=O)c1ccccc1`, the composite z-score in test [1] is -0.0554; in [6], -0.203; in test [7], 0.0306; in the test with Torsin-1A (Homo sapiens) [8], -0.0112; with Torsin-1A (Homo sapiens) [9], 0.395; in test [10], -1.02. Moreover, in test [12], the composite z-score was -0.0141. Further, the z-score in test [2] was -0.0066 (inactive); in test [3] it was -0.679 (inactive); in test [4] it was -0.185 (inactive); in test [5], 0.137 (inactive); in test [11] it was -2.47 (inactive); in test [13], 0.498 (inactive). Moreover, the z-score is 0.851 (inactive) in test [14]; -0.194 (inactive) in [15]; 0.642 (inactive) in test [16]; 0.0769 in test [17]; 0.372 (inactive) in [18]; 0.32 (inactive) in test [19]. The compound further returned a z-score in test [20] of -0.51.

In the case of `O=C1C2C=CC(C(O)C(c3ccccc3)c3ccccc3)N(Nc3ccccc3F)C2C(=O)N1c1ccccc1` (stereo not given), the composite z-score was 0.739 in [1]; 1.58 in test [6]; 0.0183 in test [7]; 1.02 in the test with Torsin-1A (Homo sapiens) [8]; 0.895 with Torsin-1A (Homo sapiens) [9]; 0.868 in test [10]. Further, the composite z-score in test [12] is 0.235. Also, the z-score was -1.16 (inactive) in test [2]; 0.712 (inactive) in test [3]; 2.73 (inactive) in test [4]; 0.993 (inactive) in test [5]; -1.6 (inactive) in test [11]; 2.23 (inactive) in test [13]. Further, the z-score was 1.25 (inactive) in test [14]; 0.663 (inactive) in test [15]; 0.852 (inactive) in [16]; -0.799 in test [17]; -1.34 (inactive) in test [18]; -2.28 (inactive) in test [19]. The same compound displayed a z-score in [20] of -1.87.

For the compound `C=C(C(=O)CC[C@@H](OC(=O)c1ccccc1-c1ccccc1C(=O)O)c1ccc(CO)o1)C(C)C`, the composite z-score in [1] was 0.389; in [6], -0.539; in [7], 0.0051; with Torsin-1A (Homo sapiens) [8] it was 1.28; in the test with Torsin-1A (Homo sapiens) [9], 0.317; in test [10], 1.65. This compound displayed a composite z-score in test [12] of 0.0945. Besides, the z-score was -0.115 (inactive) in test [2]; -0.306 (inactive) in [3]; 1.47 (inactive) in test [4]; 1.73 (inactive) in test [5]; -0.796 (inactive) in test [11]; 0.897 (inactive) in [13]. Besides, the z-score in test [14] was 0.192 (inactive); in test [15], 0.365 (inactive); in test [16], 0.0861 (inactive); in test [17] it was -0.535; in test [18] it was 1 (inactive); in test [19] it was -0.593 (inactive). This compound came in with a z-score in test [20] of -0.213.

As for `Cc1ccc(S[C@]2(C(=O)NCc3ccccc3)CC(=O)N(Cc3ccccc3C(F)(F)F)[C@@H]2c2ccc(CO)cc2I)cc1`, the composite z-score in [1] is -0.264; in test [6], -0.464; in test [7], 0.144; with Torsin-1A (Homo sapiens) [8], -0.545; in the test with Torsin-1A (Homo sapiens) [9], -0.45; in test [10], -0.26. Moreover, the composite z-score in test [12] was 0.056. Besides, the z-score was -1.5 (inactive) in test [2]; 1.59 (inactive) in [3]; 1.06 (inactive) in test [4]; 2.24 (inactive) in test [5]; 0.852 (inactive) in [11]; 5.8 (inactive) in [13]. The z-score in [14] is 0.943 (inactive); in [15] it was 0.836 (inactive); in test [16], 0.279 (inactive); in [17] it was 0.316; in test [18], 0.708 (inactive); in [19], -1.5 (inactive). The z-score in test [20] came to 1.11.

With `COCCOC(=O)N1C(=O)[C@@]2(c3cc(C#CCCO)ccc31)[C@H](C(=O)N1CCN(c3ncccn3)CC1)[C@H]1C(=O)O[C@H](c3ccccc3)[C@H](c3ccccc3)N1[C@@H]2c1ccc(OCCO)cc1`, the composite z-score in test [1] was 0.624; in test [6], 1.26; in test [7] it was 0.0528; with Torsin-1A (Homo sapiens) [8], -0.279; in the test with Torsin-1A (Homo sapiens) [9] it was 0.458; in [10], 1.99. The compound further showed a composite z-score in test [12] of 0.197. The z-score was -0.445 (inactive) in test [2]; 0.386 (inactive) in [3]; 1.05 (inactive) in test [4]; 0.136 (inactive) in [5]; -0.862 (inactive) in test [11]; 11.4 (active) in [13]. The z-score in test [14] is 3.12 (inactive); in test [15], 0.72 (inactive); in [16] it was 1.39 (inactive); in [17] it was -0.633; in [18], 1.45 (inactive); in [19] it was 0.709 (inactive). Also, the z-score in [20] is 1.21.

Consider `O=C1NC(=O)C2C1C=CC(C(O)C(O)CO)N2Nc1ccccn1` (stereo not given), for which the composite z-score was 0.146 in test [1]; 0.0832 in test [6]; -0.168 in test [7]; 0.435 with Torsin-1A (Homo sapiens) [8]; 0.344 with Torsin-1A (Homo sapiens) [9]; 0.199 in test [10]. Moreover, in test [12], the composite z-score was 0.586. In addition, the z-score in test [2] was 0.165 (inactive); in test [3] it was -0.893 (inactive); in test [4], 0.0603 (inactive); in [5], 0.0702 (inactive); in test [11] it was -0.0393 (inactive); in test [13], 0.0087 (inactive). Moreover, the z-score in test [14] was 0.0339 (inactive); in test [15] it was -0.489 (inactive); in [16], -0.145 (inactive); in test [17], 1.14; in test [18], -0.193 (inactive); in test [19] it was -0.921 (inactive). The z-score in test [20] was -0.339.

Consider `C=C[C@H](C)[C@@H](OC(=O)Nc1ccc(SC)cc1)c1ccc(OCCO)cc1`, for which the composite z-score in test [1] is 0.179; in [6], -0.363; in test [7], 0.36; with Torsin-1A (Homo sapiens) [8] it was -0.0803; in the test with Torsin-1A (Homo sapiens) [9], 0.278; in [10], 1.98. In [12], this compound returned a composite z-score of 0.459. The z-score in test [2] was -2.91 (inactive); in [3] it was -0.567 (inactive); in test [4], 6.08 (inactive); in test [5], -0.24 (inactive); in [11], -2.61 (inactive); in test [13], 28.3 (active). The z-score is 20.6 (active) in test [14]; 3.01 (inactive) in test [15]; 2.27 (inactive) in [16]; -0.336 in test [17]; -1.31 (inactive) in [18]; -1.23 (inactive) in test [19]. Further, the z-score in test [20] worked out at 0.0398.
